Screens deposited in PubChem BioAssay by National Center for Advancing Translational Sciences (NCATS).
Giardia FBPA inh – qHTS Assay for Inhibitors of Fructose-1,6-bisphosphate Aldolase from Giardia Lamblia | A8B2U2 | AID 2451, 2010 | 0.71% of 290,000 active | Potency, µM (titrated, usually from 59.6 µM), actives largely listed as inhibitors | purified Giardia FBPA; also: nearly all actives have a fitted effect of over 55% in size
Target sequence (A8B2U2 whole entry, looked up): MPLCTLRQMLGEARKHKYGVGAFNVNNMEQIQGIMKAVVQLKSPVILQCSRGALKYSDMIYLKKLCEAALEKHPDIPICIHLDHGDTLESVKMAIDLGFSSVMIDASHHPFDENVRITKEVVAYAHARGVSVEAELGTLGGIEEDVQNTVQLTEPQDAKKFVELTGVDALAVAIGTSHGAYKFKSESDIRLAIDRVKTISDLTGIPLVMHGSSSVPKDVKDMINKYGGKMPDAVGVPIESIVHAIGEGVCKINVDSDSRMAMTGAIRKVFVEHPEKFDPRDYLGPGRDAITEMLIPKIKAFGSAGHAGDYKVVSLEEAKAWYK
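Giardia FBPA (40 nM reagent) was preincubated 10 min at RT with compound (up to 57.5 uM final), then substrate plus GAPDH/TPI/NAD/arsenate coupling system with diaphorase/resazurin was added; resorufin fluorescence (525/598 nm) was read after 20 min.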
Sm TGR inh – qHTS Assay for the Inhibitors of Schistosoma Mansoni Peroxiredoxins | purified TGR, DTNB reduction, TNB absorbance 405 nm | Potency, µM (series often up to 114 µM), most hits filed as inhibitors | 3% of 360,000 active | AID 485364, 2010; also: nearly all actives have a fitted effect of over 60% in size
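First, TGR (20 nM dispensed) and NADPH were mixed with compound. Second, a 15 min room-temperature incubation followed. Third, further NADPH and then DTNB were added to start the reaction. Finally, TNB absorbance was monitored kinetically.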
Tb PYK inh – qHTS of Trypanosoma Brucei Inhibitors | AID 624173, 2012 | 0.12% of 410,000 active | Potency, µM (doses to about 76.8 µM), hits mostly inhibitors | TbPYK enzyme, Kinase-Glo Plus ATP luminescence, 45 min | pyruvate kinase (Trypanosoma brucei), Q57TT1; also: nearly all actives have a fitted effect of over 50% in size
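Luminescence from Kinase-Glo Plus, added after a 45-minute room-temperature reaction, served as the end-point read-out. The enzyme and substrate were preincubated with compound before ADP (130 uM final) initiated turnover. Concentration-effect curves came from normalized qHTS data.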
HCMV inh – qHTS Assay for inhibitors of the human cytomegalovirus (HCMV); HFF cells, HCMV-luciferase reporter, 72 h; active compounds read low; activity change, negative = inhibition, % at 57.5 µM; 4.5% of 410,000 active; in the data active = activity change below about -60%; inconclusive = no clear call, values can overlap the other calls; inactive = above about -39%
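Steps: HFFs plated, 16 h 37C; compounds added; HCMV-luciferase added to MOI 1 PFU/cell; 72 h 37C; OneGlo reagent, 5 min room temperature; luminescence read, normalized to controls.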
RE007 growth inh – qHTS Assay for Inhibitors of the HIV-1 protein Vpr. S. pombe RE007 Vpr strain, BacTiter-Glo ATP luminescence, 24 h. Potency, µM (titrated, usually from 92.2 µM), hits mostly inhibitors. 0.21% of 360,000 active. AID 651644, 2012; active = well fitted falling curve with a large enough effect; inconclusive = small, poorly fitted or top-dose-only effect; inactive = no such curve, though single readings can be large or run the other way; also: nearly all actives have a fitted effect of over 50% in size
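Fission yeast RE007 carrying one integrated HIV-1 vpr copy, seeded at OD 0.01 in PMG+AL medium with 23 nL pinned compound. Grown 24 h at 30 degrees; viability read by BacTiter-Glo luminescence after 5 min.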
FMDV antiviral – High Throughput Screening for Foot and Mouth Disease Virus Antivirals. FMDV antiviral cell-based qHTS. Potency, µM (titrated, usually from 57.9 µM), usual class: inhibitors. 1.2% of 410,000 active. AID 1159524, 2015; calls by dose curve; tested in HEK293T cells; also: read-out not given here; nearly all actives have a fitted effect of over 45% in size
Of the large screens only hits and unclear results are named; the others gave an inactive call; ! = repeats disagree. This is a sample that favours compounds with a hit; in the whole collection about 7.7% have one here. Unless noted, calls follow the shape of the dose curve; as a rule, active = well fitted curve in the direction sought with a large enough effect; inconclusive = small, poorly fitted or top-dose-only effect, or another doubt; inactive = no such curve, though single readings can be large; an effect the other way counts as inactive or inconclusive.

CCNC(=O)[C@@H]1[C@@H](CO)[C@@H]2Cn3c(cccc3=O)[C@@H]2N1Cc1cccc(F)c1	none (no result: Giardia FBPA inh, Sm TGR inh, Tb PYK inh, RE007 growth inh, FMDV antiviral)
Cc1cccc(-n2ncc3c(N(C)C4CCCCC4)ncnc32)c1	HCMV inh -78, FMDV antiviral 18µM
N#CC(c1ccc(Cl)nn1)c1ccccc1Cl (stereo not given)	HCMV inh -63.3
CC(=O)CSc1nnc2cc(C)c3cc(C)cc(C)c3n12	none (no result: Giardia FBPA inh, RE007 growth inh)
Cn1c(=O)c2c(nc(Oc3ccccc3Cl)n2Cc2ccc(C#N)cc2)n(C)c1=O	none (no result: Giardia FBPA inh, RE007 growth inh)
Cn1cc(C(=O)NCc2ccc(Cl)cc2)c(=O)c2cc(S(=O)(=O)N3CCCCCC3)ccc21	none (no result: Giardia FBPA inh, RE007 growth inh)
Cc1c(C(=O)NCc2cccc(Cl)c2)sc(=O)n1Cc1ccc(C(=O)N(C)C)cc1	FMDV antiviral inconclusive (no result: Giardia FBPA inh, Sm TGR inh)
Cc1cc(C)cc(NC(=O)C(Cc2ccccc2)NS(=O)(=O)c2ccc3c(c2)CCC(=O)N3)c1 (stereo not given)	none (no result: Giardia FBPA inh, RE007 growth inh)
COC(=O)c1ccc(C(=O)OC)c(NC(=O)c2cnn3c(C(F)F)cc(-c4ccc(C)cc4)nc23)c1	none (no result: Giardia FBPA inh, RE007 growth inh)
CCN(CC)C(=O)c1ncn2c1C(=O)NC[C@@H]2C	none (no result: Giardia FBPA inh, Sm TGR inh, Tb PYK inh, RE007 growth inh, FMDV antiviral)
CCN(C(=O)CCS(=O)(=O)c1ccc2c(c1)oc(=O)n2C)c1ccc(OC)cc1	Sm TGR inh inconclusive, HCMV inh -64! (no result: Giardia FBPA inh)
N/C(=N\N=Cc1ccc2c(c1)OCO2)NN=Cc1ccc2c(c1)OCO2	HCMV inh -73 (no result: Giardia FBPA inh, Sm TGR inh)
O=C(NCc1ccco1)c1cccn2c(=O)c3cc4ccccc4cc3nc12	Giardia FBPA inh inconclusive (no result: Tb PYK inh, HCMV inh, RE007 growth inh, FMDV antiviral)
O=C(N/N=C/c1cc(Br)c(O)c(Br)c1)c1cccnc1	Sm TGR inh 89µM
O=C(Nc1ccc(Cl)cc1)c1nc[nH]c1C(=O)NCc1ccccc1	HCMV inh -74 (no result: Giardia FBPA inh)
COc1c(C)cc(Br)cc1C(=O)Nc1ccccc1N1CCN(C(=O)c2ccccc2)CC1	none
NC(=O)C1(N2CCCCC2)CCN(CCCC(=O)c2ccc(F)cc2)CC1	none (no result: Sm TGR inh, HCMV inh, RE007 growth inh, FMDV antiviral)
COc1ccccc1-c1ccc2ncnc(Nc3ccccc3)c2c1	none (no result: Sm TGR inh, Tb PYK inh, HCMV inh, RE007 growth inh)
CCNC(=O)c1cc2c(=O)n3cccc(C)c3nc2n(CCc2ccccc2)c1=N	HCMV inh -102.9
O=C(c1ccccc1-c1ccccc1)N1CCN(c2ccccn2)CC1	none
CCCC(O)(c1ccc(Cl)cc1)C(CN1CCOCC1)c1ccccc1 (stereo not given)	none
COc1cc(/C=N\NC(=O)CN2CCOCC2)ccc1OCC(=O)Nc1ccc(C)c(C)c1	Sm TGR inh 89µM
Cc1ccc(NC(=O)CN2C(=O)COc3ccc(S(=O)(=O)N4CCOCC4)cc32)c(Cl)c1	none (no result: Giardia FBPA inh, RE007 growth inh)
COC(=O)C(Sc1ccc(Cl)cc1)C1SC(=S)N(Cc2ccccc2)C1=O (stereo not given)	FMDV antiviral 31.6µM (no result: Giardia FBPA inh, Sm TGR inh)
O=C(/C=C\c1ccc(O)c(O)c1)O[C@@H]1C[C@](O)(C(=O)O)C[C@@H](O)[C@@H]1O	none (no result: Sm TGR inh, Tb PYK inh, HCMV inh, RE007 growth inh, FMDV antiviral)
Cc1ccccc1NC(=O)CSC1=C(C#N)C(c2ccsc2)CC(=O)N1 (stereo not given)	HCMV inh -62
CNC(=S)Nc1ccc([N+](=O)[O-])c(C)c1	Sm TGR inh 39.8µM, HCMV inh inconclusive
CC(=O)Oc1ccc(C(=O)[C@H]2[C@H]3C(=O)N(c4ccccc4)C(=O)[C@H]3[C@@H]3C=CC=NN32)cc1	Giardia FBPA inh inconclusive, Sm TGR inh inconclusive
Cc1cc(C(=O)NCc2cc(C)n(C)n2)sc1-c1ccccc1	HCMV inh -83
COc1ccc(CCNC(=O)CS(=O)Cc2nc(-c3cccs3)oc2C)cc1OC (stereo not given)	Sm TGR inh 22.4µM (no result: Giardia FBPA inh)
CC(=O)N1N=C(c2c(-c3ccccc3)c3cc(Br)ccc3[nH]c2=O)CC1c1ccco1 (stereo not given)	Sm TGR inh 13µM, HCMV inh inconclusive, FMDV antiviral inconclusive
Nc1nc(N)c(S(=O)(=O)c2ccccc2)c(Nc2ccc(Br)cc2)n1	none (no result: Giardia FBPA inh, RE007 growth inh)
CN1C(=O)C(C2(O)C(=O)N(Cc3ccccc3)c3ccccc32)c2ccccc21 (stereo not given)	none (no result: Giardia FBPA inh, Sm TGR inh, Tb PYK inh, RE007 growth inh, FMDV antiviral)
COc1ccc(C(=O)NCC(=O)N=Nc2c(O)n(Cc3ccccc3)c3ccccc23)cc1OC	HCMV inh inconclusive
